Out of some 410,000 compounds screened, about 5,100 (1.2%) were called active. Not shown: some 8% with an inconclusive outcome. Calls come from the whole dose curve; tested in HEK293T cells. The entries come from a sample that favours actives as a whole.
Assay: High Throughput Screening for Foot and Mouth Disease Virus Antivirals; note: read-out not given here; nearly all actives have a fitted effect of over 45% in size
Conditions: FMDV antiviral cell-based qHTS; series mostly up to 57.9 µM; activity change, negative = inhibition: at the top concentration
% is set by controls: 0 for no effect and ±100 for the full control effect; potency is the fitted concentration of half-maximal effect.

SMILES | activity change, negative = inhibition | Potency
Cn1c(=O)c2c(nc(NCCc3ccccc3)n2Cc2ccccc2)n(C)c1=O | – | 14.1 µM (active)
COc1ccc(/C=C2\NC(=O)[C@@H]3Cc4ccccc4CN3C2=O)cc1 | 28% (inactive) | –
Cc1csc(OCC(=O)Nc2ccc(C)c(C)c2)n1 | 7.56% (inactive) | –
COCC1CCCN(Cc2ccc3c(c2)CN(C(=O)c2ccnn2C)CCO3)C1 (centres undefined) | -9.53% (inactive) | –
Cc1ccc(C)c(N2CCN(C(=O)Cn3nc(C)c4sc5ccccc5c4c3=O)CC2)c1 | -25.3% (inactive) | –
COc1ccc(C2Oc3c(I)c(OC)cc(OC)c3CC2O)cc1OC (centres undefined) | 3.52% (inactive) | –
O=C(O)CC(SCC(=O)Nc1ccc(Br)cc1)C(=O)O (centres undefined) | -8.01% (inactive) | –
O=C(c1cccc(F)c1)N1CCC2(CCCN(Cc3ccncc3)C2)CC1 | -26.4% (inactive) | –
CCOC(=O)c1c(NC(=O)c2cc(CC)on2)sc(C(C)=O)c1C | 0.248% (inactive) | –
Cc1ccc(CC(=O)Nc2cccc(C#N)c2)cc1 | -5.57% (inactive) | –
CCCC(=O)Nc1ccc(C(=O)NCCCn2ccnc2)cc1 | 20.8% (inactive) | –
COc1ccc(CCNC(=O)c2ccc3c(c2)nc(C)n3-c2ccc(Br)cc2)cc1OC | 0% (inactive) | –
Cc1ccccc1-c1nc(CS(=O)(=O)CC(=O)N2CCc3ccccc3C2)c(C)o1 | -27% (inactive) | –
Cn1nccc1C(=O)NCC1CCC2(CCN(Cc3c(O)ccc4ccccc34)CC2)O1 (centres undefined) | 29.3% (inactive) | –
CCC(C)C(=O)O[C@@H]1C[C@@]2(C)C(c3ccoc3)OC(=O)CC23OC2(C)O[C@@]14[C@@]1(C)C(CC(=O)OC)C5(C)CC1(O)C(O)(C5OC(=O)C1(C)OC1C)C(OC(C)=O)[C@@]34O2 (some centres undefined) | -13.6% (inactive) | –
O=C1NC(CC(=O)N2CCC(n3c(C4CCC4)nc4cccnc43)CC2)c2ccccc21 (centres undefined) | -3.05% (inactive) | –
Cc1cccc(NC(=O)CSc2nc3c([nH]c4ccccc43)c(=O)n2-c2cc(C)cc(C)c2)c1 | 0% (inactive) | –
CCC(C)(C)c1ccc(OCC(=O)N(C)C)c(C(C)(C)CC)c1 | – | 31.6 µM (active)
Cc1cccc(-n2c(SCC(N)=O)nc3c(oc4ccccc43)c2=O)c1 | 0% (inactive) | –
Cc1[nH]c(=O)c(C(=O)/C=C/c2ccccc2)c2c1CCCC2 | – | 12.6 µM (active)
Cc1ccc(CCNC(=O)c2ccc3c(c2)nc2n3CCC(C)C2)cc1 (centres undefined) | -9.81% (inactive) | –
COc1ccc(CNC(=O)c2cc3cccc(OC)c3oc2=O)cc1 | -8.72% (inactive) | –
CC(C)N1C[C@@H](NCc2ccccc2O)C[C@H]1C(=O)N1CCN(c2cccc(C(F)(F)F)c2)CC1 | -12.8% (inactive) | –
O=S(=O)(c1ccc(Br)cc1)c1nnn2c1nc(NC1CCCCCC1)c1sccc12 | -22.8% (inactive) | –
CSc1ncnc2c1ncn2CC(=O)C1CCC2C3CCC4=CC(=O)CCC4(C)C3CCC12C (centres undefined) | – | 11.2 µM (active)

SMILES | activity change, negative = inhibition | Potency
O=C(O)C[C@@H]1NC(=O)[C@H](Cc2ccccc2)NC1=O | -7.83% (inactive) | –
O=C(Nc1cccc(F)c1)N1CCC2(CC1)CCN(S(=O)(=O)c1ccccc1)CC2 | -26.8% (inactive) | –
O=C(c1ccncc1)N1CCC2(CCCN(C(c3ccccc3)c3ccccc3)C2)CC1 | -21% (inactive) | –
Cc1nn(CC(=O)NCC2CCCO2)c(=O)c2cc3ccccc3n12 (centres undefined) | 2.47% (inactive) | –
CCCOc1ccc(NC(=O)CC2C(=O)N(c3ccccc3)C(=O)N2Cc2ccco2)cc1 (centres undefined) | -9.1% (inactive) | –
Cc1ccc(S(=O)(=O)n2nc(-c3ccc(Cl)cc3)nc2NCc2ccccc2)cc1 | 3.95% (inactive) | –
Cc1ccc(C(=O)N/C(=C\c2ccco2)C(=O)NC2CCS(=O)(=O)C2)cc1 (centres undefined) | -14.2% (inactive) | –
Nc1ncn(C2OC(CO)C(O)C2O)c(=O)n1 (centres undefined) | -3.39% (inactive) | –
COc1ccccc1-c1ccc(C(=O)N(C)C(C)c2ccon2)c(N2CCN(c3ccccc3F)CC2)n1 (centres undefined) | 5.67% (inactive) | –
O=C(CCc1nc(CN2CCN(S(=O)(=O)c3ccc(Br)cc3)CC2)no1)N1CCCCC1 | -18.9% (inactive) | –
CC1=C/C(=N\OS(=O)(=O)c2ccccc2)C=CC1=O | – | 15.8 µM (active)
COc1ccc(CC(=O)Nc2ccc(-c3nc4ccccc4s3)c(C)c2)cc1 | 13.8% (inactive) | –
CC1C(=O)N(Cc2ccccc2)c2ccccc2N1C(=O)c1ccccc1 (centres undefined) | – | 31.6 µM (active)
COc1ccc(-c2ccc(OC(=O)NC3CCS(=O)(=O)C3)cc2)cc1 (centres undefined) | 0% (inactive) | –
COc1cc(-c2cccnc2)cc2c1OCCN(C(=O)Cc1csc(C)n1)C2 | 0.56% (inactive) | –
COC(C)C(C(=O)OCC1=CCN2CC[C@H](O)[C@@H]12)C(C)C (some centres undefined) | -2.63% (inactive) | –
Cc1ccc(-c2cn3cc(C)ccc3n2)cc1 | – | 8.91 µM (active)
Cc1cccc(NC(=O)N2CCC(CN3CCc4ccccc4C3)CC2)c1C | -1.24% (inactive) | –
CC1CCC(N2CC(=O)N(CCC3=CCCCC3)C(c3ccc(F)cc3)C2=O)CC1 (centres undefined) | -21.5% (inactive) | –
CCCN(C/C=C/I)C1CCc2ccc(O)cc2C1 (centres undefined) | -6.2% (inactive) | –
O=C(CSc1nc2ccc(Nc3nc(N4CCOCC4)nc(N4CCOCC4)n3)cc2s1)NCc1ccco1 | -6.88% (inactive) | –
Cc1ccc(C)c(OCC(=O)Nc2sc3c(c2C#N)CCCC3)c1C | -9.69% (inactive) | –
CCC1CCCCN1S(=O)(=O)c1ccc(NC(=O)c2cc(=O)c3ccccc3o2)cc1 (centres undefined) | – | 20 µM (active)
Cc1ccc(-n2c(SCC(=O)c3ccccc3)nc3c([nH]c4ccccc43)c2=O)cc1 | 4.48% (inactive) | –
Cc1ccc(CNC(=O)c2c(O)nc3c(C)cccn3c2=O)cc1 | 13.2% (inactive) | –

SMILES | activity change, negative = inhibition | Potency
COCCn1c(=O)c(-c2ccccc2)nc2cnc(N3CCOCC3)nc21 | 2.36% (inactive) | –
Cn1c(=O)[nH]c(=O)c2c1nc(Br)n2CCCCSc1nc2ccccc2o1 | – | 35.5 µM (active)
COc1ccccc1C(=O)OCC(=O)NCCNC(=O)COC(=O)c1ccccc1OC | -9.67% (inactive) | –
O=C(c1csnn1)N1CCC[C@@]2(CCN(c3cccc(-c4ccccc4)c3)C2)C1 | -16.6% (inactive) | –
O=C(Nc1ccccc1C(=O)N1CCOCC1)c1ccc(CSc2ccccc2)cc1 | 0% (inactive) | –
O=C1/C(=C\c2ccc([N+](=O)[O-])cc2)CS(=O)(=O)C/C1=C/c1ccc([N+](=O)[O-])cc1 | – | 2.24 µM (active)
O=C(Nc1cccc(NC(=O)N2CCN(c3ccccc3)CC2)c1)N1CCN(c2ccccc2)CC1 | – | 25.1 µM (active)
CC(=O)Nc1ccc(NC(=O)CC2CCCC2)cc1 | 55.7% (inactive) | –
CCc1nc(-c2cc(S(=O)(=O)N3CCN(c4ccc(OC)cc4)CC3)ccc2OC)no1 | 2.16% (inactive) | –
Cn1c(SCC(=O)N2CCCc3ccccc32)nc2ccccc2c1=O | – | 12.6 µM (active)
CCOC(=O)N1CCN(C(=O)C2CCN(c3ncnc4c3sc3cccc(F)c34)CC2)CC1 | – | 14.1 µM (active)
CC(=O)Nc1ccc(S(=O)(=O)N2CCN(c3ccccc3)CC2)cc1 | -23.6% (inactive) | –
CN1CCN(c2ncncc2-c2ccc(C(=O)N(C)C)cc2)CC1 | 2.84% (inactive) | –
Cc1ccc(C(NC(=O)C2CCN(CCOc3ccc(Cl)cc3Cl)CC2)c2ccccn2)cc1 (centres undefined) | -14.3% (inactive) | –
CCOc1ccccc1NC(=O)CSc1ncc(S(=O)(=O)c2ccc(C(C)(C)C)cc2)c(=O)[nH]1 | -2.88% (inactive) | –
O=C(c1ccco1)N1CCC2(CC1)CN(c1ncccn1)C2 | -11.2% (inactive) | –
COc1ccc(C)cc1-n1c(-c2ccc(C)cc2)cc2c1CC(C)(C)CC2=O | -2.9% (inactive) | –
COC(=O)c1ccccc1-c1cc(C)cc2c1OC(CNC(=O)C1CCOC1)C2 (centres undefined) | 5.07% (inactive) | –
COc1ccccc1/C=C/C(=O)OCC(=O)NC1CCCCCC1 | 0.416% (inactive) | –
COc1ccc(C2CC(=O)N(Cc3ccccc3C)c3c2c(C)nn3-c2nc(C)cc(C)n2)c(OC)c1 (centres undefined) | -17.6% (inactive) | –
c1ccc(CNc2ncncc2-c2cccnc2)cc1 | -17.3% (inactive) | –
Cn1c(=O)c2c(SCC(=O)NCC3CCCO3)nc(-c3ccccc3F)nc2n(C)c1=O (centres undefined) | -22.6% (inactive) | –
COc1ccc(CCNc2ncnc3nc[nH]c23)cc1OC | – | 25.1 µM (active)
CCN(CC)CCOC(=O)c1cc2cc(COC)ccc2o1 | -7.56% (inactive) | –
CCC(C)(C)N=C(NC#N)Nc1cccnc1 | -21.6% (inactive) | –

SMILES | activity change, negative = inhibition | Potency
CCOc1cccc(=NC2CCCCC2)c2c(C)[nH]c(C)c12 | – | 28.2 µM (active)
COC1=C[C@]23CCCN2CCc2cc4c(cc2[C@@H]3[C@@H]1O)OCO4 | -12.3% (inactive) | –
Cc1c(S(=O)(=O)O)oc2c1C(=O)C(=O)c1c-2ccc2c1CCCC2(C)C | -6.27% (inactive) | –
Cn1cnc([N+](=O)[O-])c1Sc1ccccc1 | – | 28.2 µM (active)
CC1Cc2cc(S(=O)(=O)CCC(=O)Nc3ccc(F)c(Cl)c3)ccc2N1C(=O)C1CC1 (centres undefined) | -26.6% (inactive) | –
COc1cc(Cl)c(C)cc1NC(=O)COC(=O)c1cc(SC)ccc1Cl | 5.31% (inactive) | –
CC(C)CCN1C(=O)c2ccc(C(=O)Nc3cccc(S(N)(=O)=O)c3)cc2C1=O | – | 28.2 µM (active)
O=C(Nc1ccccc1Cl)N1CCC(CN2CCCCC2)CC1 | 5.93% (inactive) | –
COc1ccc(NC(=O)C(=O)NCc2ccco2)cc1 | 48.5% (inactive) | –
CCOc1ccc(NC(=O)c2cn(C3CCCCC3)c(=O)c3c2c2ccccc2n3C)cc1 | -11.9% (inactive) | –
COc1ccc(-c2nc3sc(CCNC(=O)C(C)(C)C)c(C)n3n2)cc1 | -39.9% (inactive) | –
O=C(NCCc1ccccc1)c1ccc2c(c1)N(Cc1ccccc1)C(=O)c1ccccc1S2(=O)=O | -0.764% (inactive) | –
Cc1ccc(C)c(N2CCN(C(=O)CCc3c(C)nc4c(c3C)c(=O)n(C)c(=O)n4C)CC2)c1 | -12.7% (inactive) | –
Cc1ccc(-c2ccnc(-n3ncc(C(=O)N(C)Cc4cccc5ncccc45)c3C3CC3)n2)o1 | – | inactive
CCOC(=O)/C(=C\c1ccc([N+](=O)[O-])cc1)C(=O)c1cc(C(C)=O)c(Nc2ccccc2)s1 | – | 15.8 µM (active)
O=C(COc1ccc(S(=O)(=O)N2CCCC2)cc1[N+](=O)[O-])N1CCCCC1 | -21.6% (inactive) | –
CC(=O)Nc1cc(C(=O)NCc2ccc(F)cc2Cl)ccc1Sc1ccc(Cl)cc1 | -7.66% (inactive) | –
CN(C)C(=O)[C@@H]1C[C@@H](Sc2nc3ccccc3[nH]2)CN1Cc1ccc(Cl)cc1 | 39.8% (inactive) | –
CC(C)c1cnc(NC(=O)Cc2ccccc2)s1 | -5.87% (inactive) | –
CCOC(=O)c1c(C)[nH]c(C)c1S(=O)(=O)N(C)CC(=O)N1CCN(c2ccccc2)CC1 | 12% (inactive) | –
O=c1c2ccccc2nc2n1C(CSCc1cccc(C(F)(F)F)c1)CS2 (centres undefined) | – | 5.62 µM (active)
CCN(Cc1ccncc1)C(=O)[C@@H](CO)c1ccccc1 | -3.49% (inactive) | –
COc1ccc(NC(=O)Nc2cccc(-c3noc(C)n3)c2)cc1 | 1.15% (inactive) | –
COc1cc2c(=O)n(C)c3ccccc3c2cc1OC | -27% (inactive) | –
